Experimental findings from PubChem BioAssay are described below.

Experiment [1] has as its system Aerobactin synthetase IucA (Klebsiella pneumoniae). The experiment can be described thus: inhibition of K. pneumoniae IucA enzyme – biochemical, Tocris library, absorbance (AID 1345561; call rule not given here;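 note: 100% = enzyme without compound and 0% = no enzyme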). Particulars: purified IucA enzyme assay, absorbance (OD) read-out; stronger effect = lower value;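 tested at 8 µM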.
A short description of experiment [2]: viability loss in pontine glioma line – cell-based, SU-DIPG-XVII, MIPE5.0, CellTiter-Glo, qHTS, dose response (AID 1347060).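 For AC50: cells exposed to compound for 48 hours before viability readout.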 Particulars: CellTiter-Glo ATP luminescence. On the technique in general: In ATP-based viability assays light output follows the ATP content of the culture.
Experiment [3] can be described thus: viability loss in pontine glioma line – cell-based, SU-DIPG-XIII, MIPE4.0, CellTiter-Glo, qHTS, dose response (AID 1347061; cut-off not given, nearly all actives have AC50 up to about 37 µM;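 note: cells exposed to compound for 48 hours before readout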). The note with it: CellTiter-Glo ATP luminescence.
Experiment [4] in a line: viability loss in pontine glioma line – cell-based, JHH-DIPG-1, MIPE4.0, CellTiter-Glo, qHTS, dose response (AID 1347062; cut-off not given, nearly all actives have AC50 up to about 27 µM). The note with it: JHH-DIPG-1 viability, CellTiter-Glo ATP luminescence.
Experiment [5] can be described thus: viability loss in pontine glioma line – cell-based, SU-DIPG-XIII, MIPE5.0, CellTiter-Glo, qHTS, dose response (AID 1347064; cut-off not given, nearly all actives have AC50 up to about 23 µM;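 for AC50: cells exposed to compound for 48 hours before the viability read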). Particulars: CellTiter-Glo ATP luminescence.
A short description of experiment [6]: growth inhibition of DIPG cells – cell-based, MIPE4.0 library, CellTiter-Glo luminescence, qHTS (AID 1347066; cut-off not given, nearly all actives have AC50 up to about 30 µM;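 note: cells exposed to compound for 48 hours before readout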). The note with it: SU-DIPG-VI viability, CellTiter-Glo ATP luminescence.
Experiment [7] in a line: JHH-DIPG-1 glioma cell viability, MIPE5.0 library, CellTiter-Glo luminescence, qHTS (AID 1347067).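 Note: cells exposed to compound for 48 hours before readout.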 Particulars: JHH-DIPG-1 glioma viability, CellTiter-Glo ATP luminescence.
The nature of experiment [8]: growth inhibition of DIPG cells – cell-based, MIPE5.0 library, qHTS (AID 1347068; cut-off not given, nearly all actives have IC50 up to about 30 µM;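 for IC50: cells exposed to compound for 48 hours before viability readout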). The note with it: SU-DIPG-XXV viability. A general note: Quantitative high-throughput screening tests each substance at several concentrations.
A short description of experiment [9]: viability loss with induced miR-34 in A549 – imaging, A549 dox-inducible miR-34, nuclei and caspase counts, primary screen (AID 1347080;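 active = compounds whose cell count with miR-34 switched on is under 0.7 times the count with it off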). The note with it: A549 miR-34 inducible, Hoechst nuclei count, 48 h.
Experiment [10] can be described thus: galactose survival enhancers in mitochondrial complex I cybrids – cell-based, galactose medium, ATP luminescence, primary screen (AID 1645843;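 active = z-score of at least 1.8 in each of two replicates, scored against plate mean and spread of sample wells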;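 note: positive z means more ATP and so rescue of galactose-driven cybrid death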). Particulars: complex I mutant cybrid cells, 72 h, stronger effect = higher value.
Experiment [11] in a line: P. berghei load reduction in hepatocytes – cell-based, HepG2, luciferase luminescence, HepG2 viability, primary screen (AID 624349; in the data active = parasite load remaining mostly below about 12%, no sharp cut-off; inactive = mostly above about 10%;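 note: 100% = mean of DMSO negative control wells on the same plate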). The note with it: P. berghei liver stage in HepG2, luciferase luminescence, concentration not given here; parasite load remaining: stronger effect = lower value; viability: measured here: HepG2 viability without parasites.
The nature of experiment [12]: MELAS cybrid and Rieske KO viability enhancers – cell-based, MELAS cybrids, Rieske KO mouse fibroblasts, CellTiter-Glo, primary screen (AID 1508586;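 active = mean z-score across replicates of 1.96 or higher in either the MELAS or the Rieske mutant cell line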;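 note: z relative to plate mean and SD of compound and empty wells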). Particulars: low glucose.
The nature of experiment [13]: viability loss in pontine glioma line – cell-based, SU-DIPG-XXV, MIPE5.0, CellTiter-Glo, qHTS, dose response (AID 1347065).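 Note: cells exposed to compound for 48 hours before ATP readout.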 Particulars: CellTiter-Glo ATP luminescence.
The mark [14] stands for this setting: stronger effect = lower value, cell number ratio, induced over uninduced.
Where [15] appears, read: measured here: relative caspase fold change +Dox/-Dox.
The mark [16] stands for this setting: measured here: total cells with miR-34 induction, stronger effect = lower value.
Setting [17] is: measured here: total cells without miR-34 induction.
The mark [18] stands for this setting: MELAS cybrid survival, CellTiter-Glo 48 h, stronger effect = higher value.
Setting [19] is: Rieske KO mouse fibroblast survival, CellTiter-Glo 72 h.

Values joined by “and” are separate entries in the source; they are usually repeats but may differ in a detail not shown here. Equal entries are not always repeated. Inconclusive results are not listed. Active and inactive are the calls of the source. Unless noted, no cut-off is given here; in the data, nearly all actives have AC50 up to about 26 µM.

On to `O=C(O)C1CCCN(CCC=C(c2ccccc2)c2ccccc2)C1` (centres undefined), for which the remaining activity in experiment [1] was 104% (inactive). In addition, the call in experiment [2], in experiment [3], in experiment [4], in experiment [5], in experiment [6] and in experiment [7] was inactive. For the same molecule, in experiment [8], the molecule was called inactive. Besides, the fold change in experiment [9] (setting [14]) is 0.98 (inactive) and 0.952 (inactive); in experiment [9] (setting [15]) it was 1.12 and 1.07. Also, the cell count in experiment [9] (setting [16]) was 9290 and 8980; in experiment [9] (setting [17]) it was 9480 and 9430. Also, the z-score in experiment [10] is 0.12 (inactive) and 0.13 (inactive).
Consider `CCCCC[C@H](O)/C=C/[C@H]1[C@H](O)CC(=O)[C@@H]1C/C=C\CCCC(=O)O`, for which, in [11], the parasite load remaining is 43.5% (inactive). Also, the viability in experiment [11] came to 99.5%. In addition, in experiment [1], the remaining activity is 127% (inactive). Further, the call in [2], in [3], in experiment [4] and in experiment [8] was inactive. For the same molecule, the z-score in [12] (setting [18]) was 0.0898 (inactive); in experiment [12] (setting [19]) it was -0.895; in experiment [10], -0.165 (inactive) and 0.63 (inactive).
On to `Cc1cc(I)ccc1Nc1c(C(=O)NOCC2CC2)cc(F)c(F)c1F`, for which the parasite load remaining in experiment [11] was 55.5% (inactive). The molecule also came in with a viability in experiment [11] of 67.8%. The remaining activity in [1] is 104% (inactive). Further, the AC50 in experiment [2] was 5.9 µM (active); in experiment [5], 6.61 µM (active); in [13] it was 9.34 µM (active); in experiment [7] it was 4.17 µM (active). Also, the 50% inhibitory concentration (IC50) in experiment [8] was 10.5 µM (active). In addition, the fold change in experiment [9] (setting [14]) was 1.12 (inactive); in [9] (setting [15]), 1.32. Further, the cell count was determined as 1290 in experiment [9] (setting [16]) and 1150 in experiment [9] (setting [17]). Further, the z-score in experiment [10] was -0.65 (inactive).
As to `Fc1ccc(Cl)cc1-c1nc(Nc2ccncc2)c2nccnc2n1`, the remaining activity in experiment [1] is 110% (inactive). Besides, the concentration at half-maximal activity (AC50) in [2] is 23.5 µM (active). The molecule was called inactive in [3], in [4], in experiment [6] and in experiment [8]. For the same molecule, the figures for the fold change in [9] (setting [14]) and in experiment [9] (setting [15]) were 0.904 (inactive) and 1.34, respectively. Further, the values for the cell count in experiment [9] (setting [16]) and in [9] (setting [17]) were 8670 and 9590, respectively. Also, the z-score in experiment [10] is 1.11 (inactive).
With `O=C1Nc2ccc(I)cc2/C1=C/c1cc(Br)c(O)c(Br)c1`, in experiment [1], the remaining activity is 117% (inactive). For the same molecule, the outcome in [2], in experiment [4], in [5], in experiment [6] and in [7] was inactive. In addition, the fold change was 0.983 (inactive) and 1.01 (inactive) and 0.869 (inactive) in [9] (setting [14]); 1.44 and 1.3 and 0.748 in experiment [9] (setting [15]). The cell count is 8580 and 4160 and 8980 in experiment [9] (setting [16]); 8730 and 4120 and 10300 in [9] (setting [17]). For the same molecule, the z-score in experiment [10] is -0.635 (inactive) and -0.18 (inactive).
`COc1cc2nccc(Oc3ccc(NC(=O)Nc4ccc(F)cc4F)c(F)c3)c2cc1OC`: the remaining activity in experiment [1] was 115% (inactive). Besides, the figures for the half-maximal activity concentration (AC50) in [2], in [13] and in [7] were 5.25 µM (active), 3.32 µM (active) and 4.17 µM (active), respectively. Also, the call in [4] and in experiment [6] was inactive. For the same molecule, the fold change was 0.97 (inactive) and 0.906 (inactive) in experiment [9] (setting [14]); 1.3 and 1.55 in experiment [9] (setting [15]). For the same molecule, the cell count in [9] (setting [16]) was 1960 and 2970; in experiment [9] (setting [17]) it was 2020 and 3280. Besides, the z-score in experiment [12] (setting [18]) is -0.553 (inactive); in experiment [12] (setting [19]) it was 0.363; in experiment [10], -0.37 (inactive).
For `CC(Oc1ccc(O)cc1)(P(=O)(O)O)P(=O)(O)O`, in [1], the remaining activity was 115% (inactive). Further, the molecule was called inactive in experiment [2], in experiment [3], in experiment [4], in experiment [5], in [6] and in experiment [7]. For the same molecule, the molecule was classed as inactive in [8]. In addition, the figures for the fold change in experiment [9] (setting [14]) and in experiment [9] (setting [15]) were 0.98 (inactive) and 0.597, respectively. The cell count was determined as 9020 in [9] (setting [16]) and 9200 in experiment [9] (setting [17]). Also, the z-score in experiment [10] is -0.285 (inactive).

The remaining activity is the signal under treatment as a percentage of the control signal. A word on the viability: it is the share of living cells, or the viability signal relative to a control. For orientation: AC50 means the midpoint of the concentration-response curve, whichever way the signal moves. In general, IC50 refers to the concentration at which inhibition is half-maximal.
